In the supplement of paper PMC11732987, “Enantioselective OTUD7B fragment discovery through chemoproteomics screening and high-throughput optimisation” (Communications Chemistry, 2025):

What was measured:
Experiment in all cases: log2 ratio of Biotin-Ahx-Ub-VS probe labelling (fragment/DMSO); higher = less target engagement (more negative = stronger competition), active = hit call of the paper (q ≤ 0.05, log2 ratio ≤ -1)
Settings in all cases: compound concentration: 200 uM; treatment time: 3 h
[1] = biological target: T1, USP42 (UniProt Q9H9J4)
T1 sequence (whole entry): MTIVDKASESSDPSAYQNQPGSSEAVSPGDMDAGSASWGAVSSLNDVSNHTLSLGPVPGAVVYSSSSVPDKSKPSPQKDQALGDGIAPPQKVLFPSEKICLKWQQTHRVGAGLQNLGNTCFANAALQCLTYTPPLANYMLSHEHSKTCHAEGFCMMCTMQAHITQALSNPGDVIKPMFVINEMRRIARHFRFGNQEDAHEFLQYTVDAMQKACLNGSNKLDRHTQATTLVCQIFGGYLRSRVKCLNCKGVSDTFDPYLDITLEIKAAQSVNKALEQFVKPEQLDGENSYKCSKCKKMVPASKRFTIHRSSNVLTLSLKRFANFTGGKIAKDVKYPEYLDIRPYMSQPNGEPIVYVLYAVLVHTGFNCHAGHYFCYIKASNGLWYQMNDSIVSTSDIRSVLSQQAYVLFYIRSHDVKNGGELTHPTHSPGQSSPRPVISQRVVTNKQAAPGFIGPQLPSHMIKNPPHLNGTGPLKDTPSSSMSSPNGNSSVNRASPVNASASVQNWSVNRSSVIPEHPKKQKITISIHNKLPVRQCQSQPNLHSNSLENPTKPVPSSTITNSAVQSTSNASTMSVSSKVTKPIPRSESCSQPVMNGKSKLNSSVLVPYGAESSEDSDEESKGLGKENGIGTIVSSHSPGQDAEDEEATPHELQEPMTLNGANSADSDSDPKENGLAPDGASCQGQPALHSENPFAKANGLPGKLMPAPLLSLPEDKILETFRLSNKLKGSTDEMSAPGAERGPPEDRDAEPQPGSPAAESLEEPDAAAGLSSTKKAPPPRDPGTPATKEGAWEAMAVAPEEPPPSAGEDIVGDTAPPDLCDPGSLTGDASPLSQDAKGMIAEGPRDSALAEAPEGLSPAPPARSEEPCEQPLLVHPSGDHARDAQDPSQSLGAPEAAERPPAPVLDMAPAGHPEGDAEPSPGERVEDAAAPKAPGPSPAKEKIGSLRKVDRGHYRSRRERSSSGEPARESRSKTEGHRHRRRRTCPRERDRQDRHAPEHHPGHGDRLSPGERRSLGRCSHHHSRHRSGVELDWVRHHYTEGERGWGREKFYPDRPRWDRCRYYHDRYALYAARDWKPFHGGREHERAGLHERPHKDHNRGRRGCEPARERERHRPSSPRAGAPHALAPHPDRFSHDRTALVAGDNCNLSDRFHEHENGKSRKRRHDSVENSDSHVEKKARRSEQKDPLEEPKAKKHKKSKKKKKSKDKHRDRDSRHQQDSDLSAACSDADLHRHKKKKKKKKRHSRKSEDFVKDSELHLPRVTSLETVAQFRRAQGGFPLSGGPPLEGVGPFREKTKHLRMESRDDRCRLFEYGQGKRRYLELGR
Summary of the method: (§1)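 Labelling with Biotin-Ahx-Ub-VS (0.5 µM final, 1 h) followed a 3 h triplicate treatment of HEK293T lysate (495 µg per sample, Tris/CHAPS/IGEPAL buffer with protease inhibitors) with fragment at 200 µM or vehicle. Labelled DUBs were NeutrAvidin-enriched, digested with LysC and trypsin, and run by diaPASEF LC-MS/MS. The values, average log2 fragment/vehicle ratios by unpaired t-test, come from global-median-normalised Spectronaut label-free quantities. Proteins with ≥2 unique peptides were used.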

[2] = biological target: USP46 (UniProt P62068)
Summary of the method: as §1

[3] = biological target: T2, USP47 (UniProt Q96K76)
T2 sequence (whole entry): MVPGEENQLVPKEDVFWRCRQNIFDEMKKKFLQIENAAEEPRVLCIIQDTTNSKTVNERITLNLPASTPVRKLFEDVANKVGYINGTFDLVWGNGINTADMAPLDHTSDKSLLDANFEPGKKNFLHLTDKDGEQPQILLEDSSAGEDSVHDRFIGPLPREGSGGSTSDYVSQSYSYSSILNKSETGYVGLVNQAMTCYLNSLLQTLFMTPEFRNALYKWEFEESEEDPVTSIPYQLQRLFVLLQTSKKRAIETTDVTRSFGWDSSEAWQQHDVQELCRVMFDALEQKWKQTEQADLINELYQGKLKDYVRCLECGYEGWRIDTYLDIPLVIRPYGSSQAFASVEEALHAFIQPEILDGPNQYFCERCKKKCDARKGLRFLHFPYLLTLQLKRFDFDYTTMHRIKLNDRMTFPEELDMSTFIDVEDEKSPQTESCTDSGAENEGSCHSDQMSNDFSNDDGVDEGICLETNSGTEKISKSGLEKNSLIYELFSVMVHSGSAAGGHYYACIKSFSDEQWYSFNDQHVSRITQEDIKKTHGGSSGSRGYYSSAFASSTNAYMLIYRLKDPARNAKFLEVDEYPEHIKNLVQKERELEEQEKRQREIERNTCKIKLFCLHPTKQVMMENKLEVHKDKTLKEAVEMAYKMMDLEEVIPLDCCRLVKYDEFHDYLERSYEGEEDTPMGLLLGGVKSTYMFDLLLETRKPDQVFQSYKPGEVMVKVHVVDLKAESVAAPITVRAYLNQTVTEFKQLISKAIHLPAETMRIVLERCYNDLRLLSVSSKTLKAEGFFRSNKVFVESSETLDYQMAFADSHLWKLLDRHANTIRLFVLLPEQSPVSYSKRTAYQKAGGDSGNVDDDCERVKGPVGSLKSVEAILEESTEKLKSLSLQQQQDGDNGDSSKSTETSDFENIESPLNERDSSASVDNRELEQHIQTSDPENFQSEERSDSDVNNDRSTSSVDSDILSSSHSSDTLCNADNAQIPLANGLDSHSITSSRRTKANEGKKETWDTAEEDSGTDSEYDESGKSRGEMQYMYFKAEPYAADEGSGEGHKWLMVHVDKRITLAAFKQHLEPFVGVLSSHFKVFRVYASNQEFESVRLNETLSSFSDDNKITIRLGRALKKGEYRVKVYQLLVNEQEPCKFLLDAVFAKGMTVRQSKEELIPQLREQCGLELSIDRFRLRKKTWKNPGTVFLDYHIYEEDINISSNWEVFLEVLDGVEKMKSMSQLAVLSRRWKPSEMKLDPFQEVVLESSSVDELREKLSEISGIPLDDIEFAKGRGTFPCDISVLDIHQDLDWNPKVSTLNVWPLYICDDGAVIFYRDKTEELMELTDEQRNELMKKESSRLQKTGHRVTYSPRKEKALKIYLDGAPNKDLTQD
Summary of the method: as §1

[4] = biological target: T3, USP48 (UniProt Q86UV5)
T3 sequence (whole entry): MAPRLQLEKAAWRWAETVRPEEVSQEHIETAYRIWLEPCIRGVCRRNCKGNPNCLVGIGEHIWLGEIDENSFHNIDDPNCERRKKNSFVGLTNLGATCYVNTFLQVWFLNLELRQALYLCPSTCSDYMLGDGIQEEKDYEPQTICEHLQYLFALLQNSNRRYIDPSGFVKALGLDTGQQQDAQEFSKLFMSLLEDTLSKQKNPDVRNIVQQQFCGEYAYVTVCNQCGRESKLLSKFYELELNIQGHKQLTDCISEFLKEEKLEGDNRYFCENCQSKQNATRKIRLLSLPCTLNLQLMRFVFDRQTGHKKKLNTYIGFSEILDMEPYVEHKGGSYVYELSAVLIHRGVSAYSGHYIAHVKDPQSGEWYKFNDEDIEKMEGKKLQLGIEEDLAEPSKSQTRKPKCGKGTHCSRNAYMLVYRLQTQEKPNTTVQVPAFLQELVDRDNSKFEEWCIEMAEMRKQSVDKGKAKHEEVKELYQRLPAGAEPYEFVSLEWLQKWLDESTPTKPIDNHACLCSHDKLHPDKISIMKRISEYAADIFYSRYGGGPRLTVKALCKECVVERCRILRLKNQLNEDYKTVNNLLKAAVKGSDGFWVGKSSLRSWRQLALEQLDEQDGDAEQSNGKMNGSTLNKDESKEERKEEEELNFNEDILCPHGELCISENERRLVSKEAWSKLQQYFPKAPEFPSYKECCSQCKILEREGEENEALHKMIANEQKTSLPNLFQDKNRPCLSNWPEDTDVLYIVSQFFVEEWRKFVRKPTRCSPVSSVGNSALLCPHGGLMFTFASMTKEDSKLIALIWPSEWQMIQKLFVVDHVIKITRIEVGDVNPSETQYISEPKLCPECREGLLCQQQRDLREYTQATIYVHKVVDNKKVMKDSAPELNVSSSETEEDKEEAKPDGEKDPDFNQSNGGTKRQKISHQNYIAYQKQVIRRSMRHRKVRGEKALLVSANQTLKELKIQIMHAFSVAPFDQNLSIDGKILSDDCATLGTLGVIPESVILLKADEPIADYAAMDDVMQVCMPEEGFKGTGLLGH
Summary of the method: as §1

[5] = biological target: T4, USP5 (UniProt P45974)
T4 sequence (whole entry): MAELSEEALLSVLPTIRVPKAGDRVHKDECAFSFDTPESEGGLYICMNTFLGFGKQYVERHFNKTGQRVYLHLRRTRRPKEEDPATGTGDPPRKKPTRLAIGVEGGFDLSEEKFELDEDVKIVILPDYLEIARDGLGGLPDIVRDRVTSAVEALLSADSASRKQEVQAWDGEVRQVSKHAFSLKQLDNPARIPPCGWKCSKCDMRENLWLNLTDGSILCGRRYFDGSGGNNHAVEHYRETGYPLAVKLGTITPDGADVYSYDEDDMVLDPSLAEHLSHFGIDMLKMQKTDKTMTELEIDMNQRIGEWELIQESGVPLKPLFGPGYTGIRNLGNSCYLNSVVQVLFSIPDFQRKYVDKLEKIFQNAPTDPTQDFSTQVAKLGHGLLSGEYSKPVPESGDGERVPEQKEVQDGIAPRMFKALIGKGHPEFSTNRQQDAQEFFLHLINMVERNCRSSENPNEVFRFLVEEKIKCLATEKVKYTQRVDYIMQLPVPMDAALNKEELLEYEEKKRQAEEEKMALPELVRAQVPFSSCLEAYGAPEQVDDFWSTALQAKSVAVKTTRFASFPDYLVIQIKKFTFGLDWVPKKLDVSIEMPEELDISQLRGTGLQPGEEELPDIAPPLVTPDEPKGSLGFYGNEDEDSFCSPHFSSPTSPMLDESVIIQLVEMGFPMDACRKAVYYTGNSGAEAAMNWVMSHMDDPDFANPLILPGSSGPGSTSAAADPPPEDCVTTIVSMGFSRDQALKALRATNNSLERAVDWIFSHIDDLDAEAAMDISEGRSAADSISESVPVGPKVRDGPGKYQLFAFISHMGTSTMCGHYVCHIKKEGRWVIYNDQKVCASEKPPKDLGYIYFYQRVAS
Summary of the method: as §1

[6] = biological target: USP54 (UniProt Q70EL1)
Summary of the method: as §1

[7] = biological target: USP7 (UniProt Q93009)
Summary of the method: as §1

[8] = biological target: T5, USP8 (UniProt P40818)
T5 sequence (whole entry): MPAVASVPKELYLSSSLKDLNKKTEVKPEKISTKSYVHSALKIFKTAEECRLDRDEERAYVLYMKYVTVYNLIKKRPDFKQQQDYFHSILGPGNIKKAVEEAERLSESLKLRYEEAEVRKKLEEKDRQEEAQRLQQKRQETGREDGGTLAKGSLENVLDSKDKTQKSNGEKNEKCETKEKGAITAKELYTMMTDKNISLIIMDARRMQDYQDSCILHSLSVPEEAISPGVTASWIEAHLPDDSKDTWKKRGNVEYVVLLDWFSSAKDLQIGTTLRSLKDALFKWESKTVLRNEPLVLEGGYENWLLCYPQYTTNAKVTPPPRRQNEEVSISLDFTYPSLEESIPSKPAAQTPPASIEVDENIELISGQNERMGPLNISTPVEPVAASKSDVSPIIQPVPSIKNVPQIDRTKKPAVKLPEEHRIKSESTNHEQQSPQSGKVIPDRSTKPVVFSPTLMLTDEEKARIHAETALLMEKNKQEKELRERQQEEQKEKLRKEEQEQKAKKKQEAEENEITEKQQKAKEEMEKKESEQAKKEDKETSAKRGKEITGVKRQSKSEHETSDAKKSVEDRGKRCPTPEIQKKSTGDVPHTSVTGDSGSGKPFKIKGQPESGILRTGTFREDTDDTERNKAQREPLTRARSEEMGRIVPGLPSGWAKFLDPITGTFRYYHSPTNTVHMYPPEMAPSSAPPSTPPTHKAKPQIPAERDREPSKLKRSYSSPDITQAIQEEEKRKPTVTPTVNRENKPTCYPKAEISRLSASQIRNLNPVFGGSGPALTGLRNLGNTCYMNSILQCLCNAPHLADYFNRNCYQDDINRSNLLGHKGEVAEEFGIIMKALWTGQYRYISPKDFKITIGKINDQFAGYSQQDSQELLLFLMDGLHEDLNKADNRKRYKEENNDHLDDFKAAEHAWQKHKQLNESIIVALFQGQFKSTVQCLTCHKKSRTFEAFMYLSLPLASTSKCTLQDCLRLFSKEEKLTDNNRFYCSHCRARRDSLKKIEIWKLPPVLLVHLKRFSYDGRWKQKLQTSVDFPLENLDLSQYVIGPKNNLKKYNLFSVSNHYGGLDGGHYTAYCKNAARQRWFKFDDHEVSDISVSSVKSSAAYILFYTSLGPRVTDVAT
Summary of the method: as §1

[9] = biological target: USP9X (UniProt Q93008)
Summary of the method: as §1

[10] = biological target: UniProt O00487
Summary of the method: as §1

Measured: log2 ratio of Biotin-Ahx-Ub-VS probe labelling

USP7, sequence (Q93009 whole entry, looked up): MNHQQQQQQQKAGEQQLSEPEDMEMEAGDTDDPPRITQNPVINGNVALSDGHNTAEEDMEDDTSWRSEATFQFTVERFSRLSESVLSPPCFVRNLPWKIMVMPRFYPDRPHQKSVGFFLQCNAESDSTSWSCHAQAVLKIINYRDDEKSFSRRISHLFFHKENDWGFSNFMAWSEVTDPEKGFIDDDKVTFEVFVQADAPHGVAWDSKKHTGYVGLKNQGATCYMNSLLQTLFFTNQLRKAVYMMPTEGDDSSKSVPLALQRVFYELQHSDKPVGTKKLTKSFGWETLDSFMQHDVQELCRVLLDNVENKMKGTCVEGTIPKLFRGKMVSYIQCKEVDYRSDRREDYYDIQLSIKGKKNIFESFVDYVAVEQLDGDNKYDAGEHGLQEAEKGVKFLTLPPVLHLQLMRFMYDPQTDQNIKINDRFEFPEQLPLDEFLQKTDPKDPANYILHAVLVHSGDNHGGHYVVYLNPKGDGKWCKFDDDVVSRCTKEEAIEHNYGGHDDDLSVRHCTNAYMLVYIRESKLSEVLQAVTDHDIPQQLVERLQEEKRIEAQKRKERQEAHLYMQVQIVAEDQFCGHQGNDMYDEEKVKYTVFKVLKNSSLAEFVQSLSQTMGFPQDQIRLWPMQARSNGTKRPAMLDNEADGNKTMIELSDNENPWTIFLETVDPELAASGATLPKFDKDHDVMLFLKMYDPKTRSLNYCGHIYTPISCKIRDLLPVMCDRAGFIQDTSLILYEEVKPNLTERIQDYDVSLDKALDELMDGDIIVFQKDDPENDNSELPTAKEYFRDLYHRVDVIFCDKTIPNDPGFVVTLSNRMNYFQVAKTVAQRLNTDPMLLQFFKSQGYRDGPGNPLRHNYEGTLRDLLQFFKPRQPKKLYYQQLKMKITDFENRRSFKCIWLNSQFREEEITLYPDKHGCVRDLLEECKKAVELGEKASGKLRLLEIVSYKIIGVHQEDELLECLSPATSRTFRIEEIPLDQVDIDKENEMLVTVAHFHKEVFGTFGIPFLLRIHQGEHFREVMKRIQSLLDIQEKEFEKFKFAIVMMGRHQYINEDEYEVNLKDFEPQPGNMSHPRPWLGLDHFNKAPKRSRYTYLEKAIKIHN
USP54, sequence (Q70EL1 whole entry): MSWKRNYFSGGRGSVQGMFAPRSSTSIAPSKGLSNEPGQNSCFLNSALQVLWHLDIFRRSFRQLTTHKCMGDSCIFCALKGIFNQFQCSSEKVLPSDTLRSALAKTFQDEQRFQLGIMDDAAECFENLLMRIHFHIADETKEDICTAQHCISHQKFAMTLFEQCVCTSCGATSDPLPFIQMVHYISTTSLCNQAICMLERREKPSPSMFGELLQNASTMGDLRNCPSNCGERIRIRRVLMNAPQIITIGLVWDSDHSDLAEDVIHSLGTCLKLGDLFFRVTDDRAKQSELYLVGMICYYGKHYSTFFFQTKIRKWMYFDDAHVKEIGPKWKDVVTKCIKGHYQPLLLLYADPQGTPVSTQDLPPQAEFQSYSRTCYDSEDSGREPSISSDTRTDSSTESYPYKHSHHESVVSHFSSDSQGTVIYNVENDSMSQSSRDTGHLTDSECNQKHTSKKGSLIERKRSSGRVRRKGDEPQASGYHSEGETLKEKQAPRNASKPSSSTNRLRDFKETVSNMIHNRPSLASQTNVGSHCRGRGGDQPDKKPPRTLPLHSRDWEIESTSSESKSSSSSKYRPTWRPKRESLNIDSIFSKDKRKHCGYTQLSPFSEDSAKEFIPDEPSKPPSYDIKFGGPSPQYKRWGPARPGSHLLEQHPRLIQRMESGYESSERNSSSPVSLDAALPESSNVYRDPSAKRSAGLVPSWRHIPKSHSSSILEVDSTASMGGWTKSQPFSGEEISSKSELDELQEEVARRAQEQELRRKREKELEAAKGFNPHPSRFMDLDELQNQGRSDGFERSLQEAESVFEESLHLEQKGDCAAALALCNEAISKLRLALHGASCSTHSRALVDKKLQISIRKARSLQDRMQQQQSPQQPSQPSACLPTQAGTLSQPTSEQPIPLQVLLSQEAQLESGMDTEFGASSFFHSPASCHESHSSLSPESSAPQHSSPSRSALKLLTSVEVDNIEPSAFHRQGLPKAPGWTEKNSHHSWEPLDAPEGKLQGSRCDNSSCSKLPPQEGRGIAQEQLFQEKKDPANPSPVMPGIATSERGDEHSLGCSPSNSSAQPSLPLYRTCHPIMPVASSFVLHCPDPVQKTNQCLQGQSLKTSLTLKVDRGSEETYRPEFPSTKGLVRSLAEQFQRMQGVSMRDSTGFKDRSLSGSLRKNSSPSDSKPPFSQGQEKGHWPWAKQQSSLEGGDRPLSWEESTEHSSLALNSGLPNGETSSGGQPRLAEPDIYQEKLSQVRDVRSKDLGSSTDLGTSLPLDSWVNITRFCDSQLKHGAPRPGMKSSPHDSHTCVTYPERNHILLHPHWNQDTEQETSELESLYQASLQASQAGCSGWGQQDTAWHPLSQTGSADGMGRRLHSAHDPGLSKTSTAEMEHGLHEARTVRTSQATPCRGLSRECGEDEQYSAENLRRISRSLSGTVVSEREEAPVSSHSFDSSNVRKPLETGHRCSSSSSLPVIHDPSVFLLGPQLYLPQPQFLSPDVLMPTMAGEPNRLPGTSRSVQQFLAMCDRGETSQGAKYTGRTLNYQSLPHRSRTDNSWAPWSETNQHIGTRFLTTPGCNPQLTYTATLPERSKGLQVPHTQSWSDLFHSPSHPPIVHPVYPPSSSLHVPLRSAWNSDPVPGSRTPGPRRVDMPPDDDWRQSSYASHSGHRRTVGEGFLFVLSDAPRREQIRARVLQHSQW
UniProt O00487, sequence (O00487 whole entry): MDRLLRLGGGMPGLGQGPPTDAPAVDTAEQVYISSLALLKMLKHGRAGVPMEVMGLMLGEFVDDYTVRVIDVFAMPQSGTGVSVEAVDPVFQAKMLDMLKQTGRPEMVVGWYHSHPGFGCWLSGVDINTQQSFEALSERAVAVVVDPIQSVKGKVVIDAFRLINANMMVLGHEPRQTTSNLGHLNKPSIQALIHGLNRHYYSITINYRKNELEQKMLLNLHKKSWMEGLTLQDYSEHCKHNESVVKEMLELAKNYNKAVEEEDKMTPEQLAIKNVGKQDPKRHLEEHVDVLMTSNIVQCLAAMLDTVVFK
USP46, sequence (P62068 whole entry): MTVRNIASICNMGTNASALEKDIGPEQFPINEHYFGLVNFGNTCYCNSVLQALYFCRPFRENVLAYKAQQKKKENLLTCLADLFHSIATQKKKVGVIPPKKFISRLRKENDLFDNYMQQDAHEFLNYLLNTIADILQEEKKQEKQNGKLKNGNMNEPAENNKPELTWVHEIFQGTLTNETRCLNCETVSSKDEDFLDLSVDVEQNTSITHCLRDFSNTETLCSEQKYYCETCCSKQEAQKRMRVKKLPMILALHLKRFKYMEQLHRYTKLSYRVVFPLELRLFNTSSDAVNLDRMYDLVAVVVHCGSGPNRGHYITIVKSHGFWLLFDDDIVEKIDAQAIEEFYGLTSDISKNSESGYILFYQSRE

O=C(CCl)Nc1cc(Cl)ccc1C(=O)O
inactive: [1] -0.11 | [2] 0.0628 | [3] 0.0765 | [4] 0.232 | [5] 0.436 | [6] 0.0975 | [7] 0.19 | [8] -0.256 | [9] -0.165 | [10] -0.0135
